Screens from PubChem BioAssay.
TDP1 cell noCPT: qHTS for Inhibitors of human tyrosyl-DNA phosphodiesterase 1 (TDP1): qHTS in cells in absence of CPT; DT40 Tdp1-/- hTDP1 cells, no CPT, ATP luminescence, 48 h; Potency, µM (doses to about 46.2 µM), inactives show top-dose activity change, negative = growth inhibition, actives largely listed as inhibitors; 420,000 compounds, 15% hits; AID 686978, 2013; note: potency is the fitted concentration of half-maximal effect; nearly all actives have a fitted effect of over 55% in size
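Seeded 400 DT40-hTDP1 cells/well (vehicle DMSO, no 20 nM CPT); pinned compounds; ≥48 hr at 37 °C; CellTiter-Glo luminescence as viability measure.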
IL-1B inflam inh: inhibitors of inflammasome signaling (IL-1 beta secretion); THP-1 LPS/ATP IL-1B secretion, AlphaLISA, 16 h; stronger effect = lower value; activity change, % at 57.5 µM; 360,000 compounds, 4.7% hits; in the data active = activity change below about -50%; inconclusive = mostly about -30% to -49%
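THP-1 cells pretreated 1 hr with compounds (up to 57.5 uM final), then stimulated with LPS (250 ng/mL final) plus ATP (1.25 mM final); secreted IL-1B measured by AlphaLISA after 16 hr, decreased signal indicating inhibition.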
HT1080 IDH1KD tx: HT-1080 IDH1 knockdown cell toxicity (counter line) | HT-1080 IDH1 knockdown viability, ATP luminescence, 48 h | 360,000 compounds, 2% hits | Potency, µM (highest dose often 46.1 µM), inactives show at the top dose activity, negative = toxicity, hits mostly cytotoxic;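 note: potency is the fitted concentration of half-maximal effect; 0% = DMSO wells and -100% = cell-free medium wells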
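In this qHTS, HT-1080 cells depleted of IDH1 are exposed for 48 h at 37 °C to compound titrations. Toxicity is scored from CellTiter-Glo luminescence, with DMSO as full viability and medium alone as none.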
TDP1 cell CPT: DT40-hTDP1 cell growth loss with CPT; chicken DT40 Tdp1-/-;hTDP1 cells + 20 nM CPT, ATP luminescence, 48 h; Potency, µM (highest dose often 46.2 µM), for the others: at the top dose activity change, negative = growth inhibition, most hits filed as inhibitors; 420,000 compounds, 12% hits; AID 686979; note: potency is the fitted concentration of half-maximal effect; nearly all actives have a fitted effect of over 55% in size
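Chicken DT40 Tdp1-/- cells complemented with human TDP1, 400 cells/well, exposed to compounds plus 20 nM camptothecin for at least 48 h at 37 C; viability read as ATP content by CellTiter-Glo luminescence.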
HT1080-NT tox: kills 2HG-producing HT-1080-NT fibrosarcoma cells; 360,000 compounds, 1.6% hits; HT-1080-NT fibrosarcoma viability, CellTiter-Glo ATP luminescence, 48 h; Potency, µM (doses to about 46.1 µM), for the others: at the top dose activity, negative = less viability, actives largely listed as cytotoxic;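 note: NT is the 2HG producing partner of a matched IDH1 knockdown line; potency is the fitted concentration of half-maximal effect; 0% = DMSO-treated cells and -100% = media-only wells without cells; nearly all actives have a fitted effect of over 55% in size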
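Toxicity toward the 2HG-producing NT line was scored as %Activity, normalised to DMSO and no-cell wells, from CellTiter-Glo luminescence after 48 hours' treatment.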
* marks the source's active call; other numbers are inactive results; [ ] = remark or other dose. An excerpt weighted towards active compounds, which were near 19% of everything screened. Unless noted, calls come from the whole dose curve; as a rule, active = well fitted curve in the direction sought with a large enough effect; inconclusive = small, poorly fitted or top-dose-only effect, or another doubt; inactive = no such curve, though single readings can be large; an effect the other way counts as inactive or inconclusive. Unless noted, % is set by controls: 0 for no effect and ±100 for the full control effect.

Cc1ccc(C)c(N2CCN(C(=O)C3CCN(c4nc5ccc(C)cc5[nH]4)CC3)CC2)c1 was read as TDP1 cell noCPT 2.3µM* and TDP1 cell CPT 4.1µM*.
Cc1ccc(C(C)NC(=S)NC2CCCCC2)c(C)c1 (configuration not stated) was read as TDP1 cell noCPT inconclusive, IL-1B inflam inh 21, HT1080 IDH1KD tx -10%, TDP1 cell CPT inconclusive and HT1080-NT tox -14%.
Cc1ccc(Sc2ccc(NC(=O)CCl)cc2)c(C)c1 was read as TDP1 cell noCPT 18µM*, IL-1B inflam inh -67*, HT1080 IDH1KD tx -21%, TDP1 cell CPT 15µM* and HT1080-NT tox -2%.
`Cc1nc2cnc(N3CCN(C)CC3)nc2n(Cc2ccc(F)cc2)c1=O` gave TDP1 cell noCPT -23% and TDP1 cell CPT -3%.
CCCCCCOc1ccc(/C(C)=N/NC2=NCCN2)cc1[N+](=O)[O-] was read as TDP1 cell noCPT 10µM*, IL-1B inflam inh -92*, HT1080 IDH1KD tx -11%, TDP1 cell CPT inconclusive and HT1080-NT tox -23%.
For CCOC(=O)c1c(CS(=O)(=O)c2ccccc2)n(C)c2cc(Br)c(O)cc12 the results were TDP1 cell noCPT inconclusive, IL-1B inflam inh 11, HT1080 IDH1KD tx 5%, TDP1 cell CPT inconclusive and HT1080-NT tox 4%.
Screening COc1cccc(N2CCN(c3ccc4nnc(CCC(=O)Nc5ccc(F)cc5)n4n3)CC2)c1 returned TDP1 cell noCPT inconclusive, IL-1B inflam inh 20, HT1080 IDH1KD tx 0%, TDP1 cell CPT 6% and HT1080-NT tox -4%.
Screening COc1ccccc1CNC(=O)C(=O)Nc1ccc(C(=O)N2CCC(C)CC2)cc1 returned TDP1 cell noCPT -11%, IL-1B inflam inh -13, HT1080 IDH1KD tx -21%, TDP1 cell CPT -7% and HT1080-NT tox -19%.
`O=C(N/N=C/c1cc2ccccc2[nH]1)c1ccccc1Cl` gave TDP1 cell noCPT -29%, IL-1B inflam inh 15, HT1080 IDH1KD tx 1%, TDP1 cell CPT 0% and HT1080-NT tox 5%.
CN(C)c1ccc(C(C(=O)NCC2CCCO2)N(C(=O)c2snc(C(N)=O)c2N)c2ccc3c(c2)OCO3)cc1 (configuration not stated) was read as TDP1 cell noCPT inconclusive, IL-1B inflam inh -66*, HT1080 IDH1KD tx 0%, TDP1 cell CPT 0% and HT1080-NT tox 4%.
For Cn1c(CCCOc2ccc(Cl)cc2Cl)nnc1SCC(=O)Nc1cccc(F)c1 the results were TDP1 cell noCPT inconclusive, IL-1B inflam inh -16, HT1080 IDH1KD tx -24%, TDP1 cell CPT inconclusive and HT1080-NT tox inconclusive.
Screening CC(C)CC1CC(C)(c2csc(NNC(=O)c3ccccc3)n2)OC1=O (configuration not stated) returned TDP1 cell noCPT inconclusive, IL-1B inflam inh 3, HT1080 IDH1KD tx -2%, TDP1 cell CPT inconclusive and HT1080-NT tox -1%.
For CCn1cc(Cl)c(C(=O)Nc2cccc(C(F)(F)F)c2)n1 the results were TDP1 cell noCPT -2%, IL-1B inflam inh -64*, HT1080 IDH1KD tx -20%, TDP1 cell CPT 31% and HT1080-NT tox -13%.
For O=C(Cn1cnc2c(nnn2Cc2ccccc2)c1=O)NCc1ccccc1Cl the results were TDP1 cell noCPT 0%, IL-1B inflam inh 0, HT1080 IDH1KD tx 5%, TDP1 cell CPT -15% and HT1080-NT tox 8%.
O=C(NCCN1CCOCC1)c1ccc2ccccc2c1 was read as TDP1 cell noCPT -14%, IL-1B inflam inh 18, HT1080 IDH1KD tx -15%, TDP1 cell CPT 21µM* and HT1080-NT tox -7%.
COc1ccccc1N1CCc2c(C)nc3c(OC)cccc3c21 was read as TDP1 cell noCPT 4.1µM*, IL-1B inflam inh -72*, HT1080 IDH1KD tx inconclusive, TDP1 cell CPT 5.8µM* and HT1080-NT tox inconclusive.
